From PubChem BioAssay
FBA Mtb inh: Mtb fructose-bisphosphate aldolase inhibition | purified M. tuberculosis FBA, fluorescence read-out | hit rate 2.3% among 360,000 | inhibition, % at 1 µM | P9WQA3; in the data active means inhibition above about 27%;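 further: 0% = vehicle and 100% = reference inhibitor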
CCHFV vOTU inh: CCHFV vOTU protease inhibition; Pep-AMC fluorescence; inhibition, % at 11.5 µM; hit rate 0.55% among 370,000; AID 651958; further: 0% = vehicle wells with enzyme and 100% = no enzyme wells
3CLpro inhibitor: SARS-CoV 3CLpro protease inhibition. recombinant SARS-CoV 3CLpro, quenched FRET peptide cleavage. P0C6X7. hit rate 0.14% among 290,000. inhibition, % at 6 µM. AID 1706; in the data active means inhibition above about 12%
GDH-TPI counter-1: inhibits GDH-TPI coupling enzymes, artifact for Mtb FBA screen. inhibition, % at 4.8 µM. hit rate 1.2% among 360,000. AID 588335. GDH-TPI coupled enzyme counterscreen, NADH absorbance;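 further: 0% = DMSO wells and 100% = wells lacking the enzyme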
VHR inh abs: blocks human VHR1 dual specificity phosphatase; inhibition, % at 13.3 µM; AID 1654; hit rate 0.52% among 290,000; recombinant VHR phosphatase, pNPP absorbance; in the data active means inhibition above about 50%
RecA splice inh: inhibitors of M. tuberculosis RecA intein splicing; hit rate 0.75% among 290,000; cell-free RecA intein splicing, fluorescence; inhibition, % (test concentration not listed); P9WHJ3; in the data active means inhibition above about 30%;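 further: 0% = vehicle wells and 100% = reference inhibitor control wells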
Target sequence (P9WHJ3 whole entry, looked up, canonical isoform): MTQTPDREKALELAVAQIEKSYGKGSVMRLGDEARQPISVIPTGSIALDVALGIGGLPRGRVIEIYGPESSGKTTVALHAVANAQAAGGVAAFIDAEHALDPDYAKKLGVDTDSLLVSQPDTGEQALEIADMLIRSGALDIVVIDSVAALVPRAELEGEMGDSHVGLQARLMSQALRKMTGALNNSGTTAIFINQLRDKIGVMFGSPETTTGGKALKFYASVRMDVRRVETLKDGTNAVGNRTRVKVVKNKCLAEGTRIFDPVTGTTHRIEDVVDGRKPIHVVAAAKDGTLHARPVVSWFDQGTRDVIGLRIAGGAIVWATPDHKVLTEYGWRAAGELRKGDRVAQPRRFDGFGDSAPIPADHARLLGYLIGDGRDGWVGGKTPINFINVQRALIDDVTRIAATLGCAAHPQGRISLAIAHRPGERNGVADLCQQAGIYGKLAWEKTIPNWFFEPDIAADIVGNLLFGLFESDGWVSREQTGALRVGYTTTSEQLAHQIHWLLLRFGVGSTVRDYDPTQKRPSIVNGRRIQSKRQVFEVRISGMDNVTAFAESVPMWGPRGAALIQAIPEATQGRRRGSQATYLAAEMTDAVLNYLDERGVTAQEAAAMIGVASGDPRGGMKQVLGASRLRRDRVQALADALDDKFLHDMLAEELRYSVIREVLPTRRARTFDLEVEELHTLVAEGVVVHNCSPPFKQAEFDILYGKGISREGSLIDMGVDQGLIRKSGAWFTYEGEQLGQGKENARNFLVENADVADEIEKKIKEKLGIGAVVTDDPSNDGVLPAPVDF
Mtb FBA confirm: Mtb FBA inhibition, confirmed. inhibition, % at 1 µM. hit rate 78% among 5,600. shares compounds with FBA Mtb inh. AID 651616. purified M. tuberculosis FBA, fluorescence read-out; in the data active means inhibition above about 27%;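 further: 0% = vehicle wells and 100% = reference inhibitor wells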
GDH-TPI counter-2: inhibits GDH-TPI coupling enzymes, flagging Mtb FBA hits; shares compounds with FBA Mtb inh; GDH-TPI coupled enzyme counterscreen, fluorescence; inhibition, % at 1 µM; hit rate 81% among 5,600; AID 652141; in the data active means inhibition above about 10%
Active calls of the source: *. In the library only some 4.7% were active in any assay of this set; here they are far more common. Unless noted, no stated cut-off is given here; in the data, active means inhibition above about 30%; inactive means the rest.

`CC(C)c1ccc(S(=O)(=O)N2CCN(CC(O)CN3CCOCC3)CC2)cc1` (stereo unspecified) gave FBA Mtb inh 50.9*, CCHFV vOTU inh -1.1, GDH-TPI counter-1 -1.3, Mtb FBA confirm 81.8* and GDH-TPI counter-2 69.5*.
Screening COc1nccnc1NS(=O)(=O)c1ccc(N=Cc2c(C)[nH]n(-c3ccc(Cl)cc3)c2=O)cc1 returned CCHFV vOTU inh 2.3, 3CLpro inhibitor 1.4, VHR inh abs 1.9 and RecA splice inh -0.7.
Cc1cc(OCC(=O)Nc2ccc(CN3CCOCC3)cc2)c2c(C)cc(=O)oc2c1 was read as FBA Mtb inh 77.5*, CCHFV vOTU inh -20.1, 3CLpro inhibitor 2.6, GDH-TPI counter-1 -1.5, VHR inh abs 5.7, RecA splice inh 0.1, Mtb FBA confirm 51.5* and GDH-TPI counter-2 33.5*.
Screening COC(=O)C1=CN(c2ccc(OC)cc2)C=C(C(=O)OC)C1c1cc(OC)c(OC)cc1OC returned FBA Mtb inh 3.6, CCHFV vOTU inh -13.4, 3CLpro inhibitor 7.0, GDH-TPI counter-1 4.7, VHR inh abs 5.4 and RecA splice inh -15.6.
Screening O=C(N/N=C/c1c(O)n(C2CC2)c(=S)[nH]c1=O)c1ccccc1O returned FBA Mtb inh 3.4, CCHFV vOTU inh 10.7, 3CLpro inhibitor 3.9, GDH-TPI counter-1 24.4, VHR inh abs 25.3 and RecA splice inh 7.0.
For O=C(NCc1ccc(F)cc1)c1cc(C2CCCN(C(=O)C3CCCCC3)C2)on1 (stereo unspecified) the results were FBA Mtb inh -2.7, CCHFV vOTU inh -0.2 and GDH-TPI counter-1 4.4.
Screening Cc1noc(C)c1S(=O)(=O)N(C)C[C@@H]1OCc2cnnn2CCCC(=O)N([C@@H](C)CO)C[C@@H]1C returned CCHFV vOTU inh -10.3.
Screening CCC1CN(C(=O)NCc2cccc(OC)c2)c2ccccc2O1 (stereo unspecified) returned FBA Mtb inh 67.9*, CCHFV vOTU inh -2.7, 3CLpro inhibitor 0.0, GDH-TPI counter-1 3.5, VHR inh abs -3.3, RecA splice inh 2.7, Mtb FBA confirm -0.4 and GDH-TPI counter-2 -5.7.
For Cc1c(OCC(=O)NCc2ccccn2)ccc2c3c(c(=O)oc12)CCCC3 the results were FBA Mtb inh 2.5, CCHFV vOTU inh 6.9, 3CLpro inhibitor 1.6, GDH-TPI counter-1 6.5, VHR inh abs 5.7 and RecA splice inh -3.1.
For O=C(Cc1ccc(Cl)cc1)Nc1ccc2oc(-c3ccncc3)nc2c1 the results were FBA Mtb inh 11.2, CCHFV vOTU inh -4.5, 3CLpro inhibitor -4.5, GDH-TPI counter-1 9.0, VHR inh abs -4.7 and RecA splice inh -4.2.
Screening COc1ccc(-n2cc(CN[C@H]3CCCCNC3=O)c(-c3cccc(F)c3)n2)cc1 returned FBA Mtb inh 56.6*, CCHFV vOTU inh 2.5, 3CLpro inhibitor -0.3, GDH-TPI counter-1 6.2, VHR inh abs 7.7, RecA splice inh -1.7, Mtb FBA confirm -4.1 and GDH-TPI counter-2 -1.1.
`C=C(C)COc1ccc(-c2nc(N)ncc2-c2ccc(OC)c(OC)c2)c(O)c1` gave FBA Mtb inh 2.4, CCHFV vOTU inh 13.7, 3CLpro inhibitor 1.0, GDH-TPI counter-1 6.9, VHR inh abs 33.4 and RecA splice inh 3.3.
`Fc1ccccc1/C=N/n1cc(-c2ccccc2)[nH]c1=S` gave FBA Mtb inh 51.0*, CCHFV vOTU inh -5.9, 3CLpro inhibitor -2.2, GDH-TPI counter-1 -2.0, VHR inh abs 11.2, RecA splice inh 1.6, Mtb FBA confirm 136.7* and GDH-TPI counter-2 127.2*.
Screening COc1ccc2nc3oc(C(=O)NC4CCN(Cc5ccccc5)CC4)cc3cc2c1 returned FBA Mtb inh 32.4*, CCHFV vOTU inh -19.3, 3CLpro inhibitor -0.7, GDH-TPI counter-1 13.0, VHR inh abs 26.7, Mtb FBA confirm 5.8 and GDH-TPI counter-2 2.2.
For CC(=O)c1ccc(N2CCN(C(=S)Nc3ccc(Oc4ccccc4)cc3)CC2)cc1 the results were FBA Mtb inh 1.9, CCHFV vOTU inh 12.3, 3CLpro inhibitor 2.3, GDH-TPI counter-1 19.7, VHR inh abs 21.7 and RecA splice inh 1.1.
c1ccc2[nH]c(-c3ccncc3)nc2c1 was read as FBA Mtb inh 29.6*, CCHFV vOTU inh 4.1, 3CLpro inhibitor 0.4, GDH-TPI counter-1 2.5, VHR inh abs 33.9, Mtb FBA confirm active and GDH-TPI counter-2 179.0*.
For O=C(Cc1cccs1)N=Nc1c(O)[nH]c2ccccc12 the results were FBA Mtb inh -2.7, CCHFV vOTU inh -1.4, 3CLpro inhibitor 3.2, GDH-TPI counter-1 14.1, VHR inh abs 18.8 and RecA splice inh 1.5.
For Cc1ccc(CN2C(=O)c3ccccc3NC2c2ccccn2)cc1 (stereo unspecified) the results were FBA Mtb inh 30.7*, CCHFV vOTU inh -53.2, 3CLpro inhibitor -0.5, GDH-TPI counter-1 -5.2, VHR inh abs 17.9, RecA splice inh -1.7, Mtb FBA confirm 63.2* and GDH-TPI counter-2 51.2*.
`Cc1ccccc1-n1c(SCC(=O)NCC2CCCO2)nc2c([nH]c3ccccc32)c1=O` (stereo unspecified) gave FBA Mtb inh 1.9, CCHFV vOTU inh 8.6, 3CLpro inhibitor -0.6, GDH-TPI counter-1 7.0, VHR inh abs 25.7 and RecA splice inh 1.1.
`Cc1ccccc1C(=O)N/N=C/c1ccc([N+](=O)[O-])s1` gave FBA Mtb inh -3.6, CCHFV vOTU inh 15.9, 3CLpro inhibitor 1.6, GDH-TPI counter-1 28.3, VHR inh abs 20.2 and RecA splice inh -2.0.
For N#Cc1c(N)nc2c(c1-c1ccccc1)CCC2 the results were FBA Mtb inh 61.0*, CCHFV vOTU inh -69.1, 3CLpro inhibitor 2.9, GDH-TPI counter-1 10.7, VHR inh abs 18.6, Mtb FBA confirm 119.1* and GDH-TPI counter-2 90.8*.
For Nc1c(-c2ccccc2)nc(Cl)nc1-c1ccccc1 the results were FBA Mtb inh 42.8*, CCHFV vOTU inh -178.9, 3CLpro inhibitor 0.7, GDH-TPI counter-1 12.2, VHR inh abs 15.1, RecA splice inh -84.8, Mtb FBA confirm -3.3 and GDH-TPI counter-2 -1.9.
Screening Cc1ccccc1CNC(=O)c1ccccc1NS(C)(=O)=O returned FBA Mtb inh 59.3*, CCHFV vOTU inh -24.6, 3CLpro inhibitor -1.9, GDH-TPI counter-1 14.2, VHR inh abs 0.8, RecA splice inh 0.8, Mtb FBA confirm 60.0* and GDH-TPI counter-2 51.3*.
`CC(=O)Nc1ccc2nc(-c3ccccc3)cn2c1` gave FBA Mtb inh 38.2*, CCHFV vOTU inh -15.2, 3CLpro inhibitor -0.8, GDH-TPI counter-1 13.6, VHR inh abs -2.2, RecA splice inh -0.8, Mtb FBA confirm active and GDH-TPI counter-2 183.9*.
Screening COc1cccc(NC(=O)CN(C)C(=O)c2cc(-c3ccc(C)o3)nc3ccccc23)c1 returned FBA Mtb inh 55.9*, CCHFV vOTU inh -84.6, GDH-TPI counter-1 6.4, Mtb FBA confirm 37.2* and GDH-TPI counter-2 39.5*.
`O=C(NC1CCCCN(Cc2cccc(Cl)c2)C1=O)c1ccccc1` (stereo unspecified) gave CCHFV vOTU inh -4.1.
